HepG2 viability: kills HepG2 cells in TGF-b inhibitor counter-screen. AID 588856. Potency, µM (series often up to 46.1 µM), for the others: top-dose activity change, negative = cytotoxicity, actives largely listed as cytotoxic. HepG2 CAGA-GFP viability, ATP luminescence, 18 h. 410,000 compounds, 0.76% hits
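HepG2 CAGA-GFP cells (1000/well, DMEM with 1% FBS) received compound, then TGF-beta at 500 pg/mL final, and were incubated 18 hours at 37 degrees C. Viability was read by CellTiter-Glo luminescence. Media-only wells were set as complete cell-killing and DMSO as no toxicity.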
Nrf2 block: inhibitors of Nrf2 signaling. Potency, µM (titrated, usually from 46 µM), for the others: at the top dose activity change, negative = inhibition, hits mostly inhibitors. A549 ARE-Fluc reporter, luciferase luminescence, 18-24 h. 360,000 compounds, 2.1% hits. AID 504444; note: % is set by controls: 0 for no effect and ±100 for the full control effect; nearly all actives have a fitted effect of over 60% in size
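Nrf2 activity is the BugLite luminescence, read 15 min after reagent at room temperature, following CellTiter-Fluor cytotoxicity readout (30 min, 37C). Compound titrations were applied for 18-24 h to 5000 A549 ARE_Fluc cells/well in 5% FBS OPTI-MEM.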
A549 viability: kills or reduces viability of A549 cells in Nrf2 counter-screen. Potency, µM (series often up to 46 µM), for the others: at the highest dose activity change, negative = cytotoxicity, most hits filed as inhibitors. A549 ARE-Fluc cells, CellTiter-Fluor viability, 18-24 h. 390,000 compounds, 0.16% hits; note: % is set by controls: 0 for no effect and ±100 for the full control effect
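A549 ARE-Fluc cells in 5% FBS OPTI-MEM, 5000 cells/well, rested 2 h then exposed to compounds in concentration-response for 18-24 h at 37 °C. Viability by CellTiter-Fluor fluorescence (Ex 405/Em 525) after 30 min; luciferase luminescence (BugLite, 15 min, RT) read afterwards.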
Nrf2 ARE act: activates Nrf2 signaling; AID 624171; 410,000 compounds, 0.31% hits; Potency, µM (doses to about 46.1 µM), for the others: top-dose activation, actives largely listed as activators; AREc32 ARE-luciferase reporter (MCF7-derived line), luminescence, 24 h; note: % of control where 0% means no effect; nearly all actives have a fitted effect of over 65% in size
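For detection, Steady-Glo was added and plates sat 30 min at RT; before that, AREc32_Fluc cells grown overnight in OPTI-MEM/5% FBS had been treated with 23 nL compound for 24 hr at 37 deg C.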
TGFb inhibitor: blocks TGF-b signaling; 410,000 compounds, 1.2% hits; AID 588855; HepG2 CAGA-GFP TGF-b/SMAD3 reporter, GFP fluorescence, 18 h; TGF-beta stimulated, 500 pg/mL final; Potency, µM (highest dose often 46.1 µM), for inactives: top-dose activity, negative = inhibition, hits mostly inhibitors; note: % is set by controls: 0 for no effect and ±100 for the full control effect; nearly all actives have a fitted effect of over 65% in size
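Smad-responsive CAGA-GFP expression was quantified in HEPG2 cells exposed to compounds and 500 pg/mL final TGF-beta for 18 h at 37 degrees C; unstimulated wells defined full inhibition.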
* marks the source's active call; other numbers are inactive results; ? = inconclusive; · = not tested or not shown; ! = not active in a repeat; [ ] = remark or other dose. A selection: hits, their analogues and other compounds. The true share with any hit is near 3.6%. Calls come from the whole dose curve; as a rule, active = well fitted curve in the direction sought with a large enough effect; inconclusive = small, poorly fitted or top-dose-only effect, or another doubt; inactive = no such curve, though single readings can be large; an effect the other way counts as inactive or inconclusive. Potency is the fitted concentration of half-maximal effect.

SMILES	HepG2 viability	Nrf2 block	A549 viability	Nrf2 ARE act	TGFb inhibitor
CCn1c(C)cs/c1=N\S(=O)(=O)c1ccccc1	1%	-1%	?	-1%	-6%
Cc1cc(C)c2c(n1)SCCN2C(=O)Nc1ccc(C(=O)Nc2ccc(C(C)C)cc2)cc1	-12%	0%	6%	1%	?
COc1ccc2sc3ccccc3c(=O)c2c1OC	-38%	?	-7%	11µM*	0%
O=C1C2C3C=CC(CO)(O3)C2C(=O)N1c1ccccc1-c1ccccc1 (configuration not stated)	13µM*	?	?	-2%	13µM*
O=C(CNc1cccc(S(=O)(=O)N2CCCC2)c1)Nc1ccc(C(F)(F)F)cc1	-26%	23µM*	-12%	0%	0%
COc1ccc(N2C(=O)CC(N3CCN(c4ccccc4F)CC3)C2=O)cc1 (configuration not stated)	0%	0%	2%	-1%	-2%
O=C(O)c1ccc(N/N=C/c2cn(Cc3ccc(F)cc3)c3ccccc23)cc1	-74%	?	-13%	4%	?
COc1cccc(NC(=O)/C(C#N)=C/c2c(C)n(Cc3ccccc3)c3ccccc23)c1	-2%	12µM*	-19%	0%	20%
O=C(N/N=C/c1sc(N2CCOCC2)nc1-c1ccccc1)c1ccc(O)cc1	18%	-8%	-18%	3%	4%
COc1ccc(-c2noc(N3CCC(C(=O)NC(C)c4ccccc4)CC3)n2)cc1 (configuration not stated)	-26%	23µM*	-20%	0%	-11%
CCNc1nc(NC(C)C)nc(N(C#N)Cc2ccccc2)n1	-3%	·	-2%	3%	0%
CCn1nc(C)cc1C(=O)OCC(=O)c1ccc(Cl)cc1	-14%	18µM*	1%	0%	-1%
CCNC(=S)N/N=C(\C)c1ccc2ccccc2c1OC(F)F	-13%	-24%	?	6%	?
COC(=O)c1sc(-c2ccc(Cl)cc2)cc1NC(=O)/C=C/C(=O)O	-84%	?	-15%	8.9µM*	?
S=c1[nH]nc(Cc2cccs2)n1-c1ccccc1Cl	-9%	16µM*	6%	-1%	-4%
Cc1cc(NC(=O)c2ccoc2C)ccc1Br	-51%	?	0%	9%	16µM*
O=C(CSc1n[nH]c(=O)n1C1CC1)Nc1cc(Cl)ccc1Oc1ccccc1	-26%	18µM*	?	-1%	-13%
COc1ccc(-c2cc3nc(C)c(C)c(N4CCN(C(=O)c5ccoc5)CC4)n3n2)cc1	-13%	·	·	1%	-8%
COC(=O)C1=C(C)N(Cc2ccccc2)C(=NCC(C)C)N[C@H]1c1cccc(C(F)(F)F)c1	-119%	6%	-17%	-5%	?
Cc1cccc(C)c1NC(=O)CN1CCN(C(=O)CN2C(=O)NC3(CCCCC3C)C2=O)CC1 (configuration not stated)	-2%	-18%	17%	0%	-7%
Cc1cc(Br)cn2c(Cc3ccsc3)c(-c3cccc(Cl)c3)nc12	-6%	·	·	7%	-10%
C=CCc1ccc(OCCCCCN2CCOCC2)c(OC)c1	-36%	·	-2%	0%	-16%
CC(C)(C)NC(=S)Nc1ccc(Nc2ccccc2)cc1	13µM*	?	-9%	2%	?
Cc1csc2c(=O)sc(NC(=O)c3ccc(F)cc3)nc12	-18%	5%	1%	?	-14%
CCc1cccc(NC(=O)CCc2nc3cccnc3n2Cc2ccc(OC)cc2)c1	-47%	?	-16%	2%	?
SMILES	HepG2 viability	Nrf2 block	A549 viability	Nrf2 ARE act	TGFb inhibitor
Cc1nn(Cc2ccc(Cl)cc2Cl)c(C)c1NC(=O)c1ccc(COc2cc(Cl)ccc2Cl)o1	-17%	12µM*	-23%	0%	-18%
C=C(c1ccccc1Cl)[n+]1ccccc1	3%	7.3µM*	?	0%	-9%
Cc1ccc(NC(=O)C2SC(=Nc3ccccc3)C(C(=O)Nc3ccc(Cl)cc3)=C2N)cc1 (configuration not stated)	2%	-9%	-22%	2%	-26%
O=C(COC(=O)c1cc([N+](=O)[O-])ccc1N1CCOCC1)Nc1ccc(Cl)cc1	-34%	18µM*	?	0%	-12%
O=C(NCc1ccncc1)Nc1cc(Cl)ccc1Cl	-4%	-29%	1%	0%	-5%
COc1ccc(Oc2cc(C)c3cccc(C)c3n2)cc1	-12%	·	13%	2%	0%
CCOc1ccc2[nH]c3c(NCCCOC)ncnc3c2c1	-49%	1%	10%	0%	-2%
CCCn1nnnc1NC(=O)c1ccc2ccccc2c1	13µM*	?	?	4%	-2%
CCOP(=O)(OCC)C(NCc1ccccc1)c1ccc(Br)cc1 (configuration not stated)	-18%	-5%	-10%	-1%	-5%
CCN(CC)CCCNC(=O)c1ccc2c(Cl)c3c(nc2c1)CCCC3	1.6µM*!	1%	1%	16%	13µM*
COc1cc(/C=C/C(=O)c2ccc3c(c2)OCO3)cc(OC)c1OC	22µM*	-15%	-1%	?	18µM*
Cn1ccc2c(N(Cc3ccccc3)Cc3ccccc3)cc3c(c21)C1CCC3O1 (configuration not stated)	1%	·	·	?	10µM*
COC(=O)c1[nH]c2c(c1C)C(=O)CC(c1ccc(OC)c(OC)c1)C2 (configuration not stated)	17%	?	-4%	0%	0%
CC[N+]1(C)CCC(O)(/C=C/c2ccccc2)C(C(=O)/C=C/c2ccccc2)C1 (configuration not stated)	11µM*	-9%	-7%	?	4µM*
O=S(=O)(NCC(c1cccs1)S(=O)(=O)c1ccccc1)c1ccc(F)c(C(F)(F)F)c1 (configuration not stated)	-33%	·	12%	9%	?
COCCCNC(=S)Nc1cccc2ncccc12	-27%	13µM*	-2%	-3%	-10%
O=C(Nc1ccc(-c2nnc3n2CCCCC3)cc1)c1cc2ccccc2o1	9%	-27%	-5%	1%	-1%
COc1cc(C2Nc3ccccc3-c3cc(C)nn32)ccc1O (configuration not stated)	1%	28%	8%	5%	-20%
C=C1C(=O)OC2C=C(CO)CCC=C(CO)CC(OC(=O)C(C)C)C12 (configuration not stated)	-88%	10%	-2%	-2%	16µM*
Cc1onc(-c2c(F)cccc2Cl)c1C(=O)OCC(=O)Nc1cccc(S(=O)(=O)N(C)C)c1	7.1µM*	?	-10%	3%	?
O=C(Nc1ccc2c(c1)OCCO2)c1ccc2ccccc2n1	11%	?	-10%	7.9µM*	0%
O=C(O)c1cc(Cl)nc2ccccc12	-5%	4%	6%	0%	-4%
Cc1cccc(NC(=O)C2CCN(S(=O)(=O)c3ccc4ccccc4c3)CC2)n1	-18%	16µM*	-14%	3%	?
